# Reference: PubChem BioAssay AID1159580 (chemical genetic matrix, 2015)
# “And” between values parts separate entries of the source, which are not always exact repeats. Equal values may be shown once. The campaign covered roughly 5,500 compounds. About 2,000 (36%) were called active. Roughly 18% stayed inconclusive and do not appear here. Cut-off read from the data, not from the text of the source: active = normalized growth mostly below about 0.91 (no sharp cut-off); inconclusive = no clear call, values can overlap the other calls; inactive = mostly above about 0.92. This is one part of the list.
# Assay: chemical genetic growth profiling, strain panel (AID 1159580);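 note: tested at 20 µM; growth read once vehicle control cultures reached saturation at 30 °C; 1 = growth at the plate median or of vehicle wells; lower values mean less growth of the strain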
# Settings: S. cerevisiae deletion strains, growth OD
smiles,measurement,setting,value
C[C@]12CCC3C(CC[C@H]4C[C@@H](O)CC[C@]34C)C1CCC2=O (some centres undefined),normalized growth,"locus YAL021C, strain ccr4, stronger effect = lower value",0.854 (active)
same,normalized growth,"locus YAL026C, strain drs2, stronger effect = lower value",0.505 (active)
same,normalized growth,"locus YAL030W, strain snc1, stronger effect = lower value",1.01 (inactive)
same,normalized growth,"locus YBL061C, strain skt5, stronger effect = lower value",1.02 (inactive)
same,normalized growth,"locus YBR009C, strain hhf1, stronger effect = lower value",0.896 (active)
same,normalized growth,"locus YBR021W, strain FUR4, stronger effect = lower value",0.857 (inactive)
same,normalized growth,"locus YBR023C, strain chs3, stronger effect = lower value",0.989 (inactive)
same,normalized growth,"locus YBR171W, strain sec66, stronger effect = lower value",1.01 (inactive)
same,normalized growth,"locus YBR229C, strain ROT2, stronger effect = lower value",1.02 (inactive)
same,normalized growth,"locus YBR231C, strain swc5, stronger effect = lower value",1 (inactive)
same,normalized growth,"locus YBR279W, strain paf1, stronger effect = lower value",0.994 (inactive)
same,normalized growth,"locus YCL011C, strain gbp2, stronger effect = lower value",0.937 (inactive)
same,normalized growth,"locus YCL016C, strain dcc1, stronger effect = lower value",0.916 (inactive)
same,normalized growth,"locus YCL029C, strain bik1, stronger effect = lower value",0.842 (active)
same,normalized growth,"locus YCL061C, strain MRC1, stronger effect = lower value",0.961 (inactive)
same,normalized growth,"locus YCL069W, strain vba3, stronger effect = lower value",1.01 (inactive)
same,normalized growth,"locus YCR088W, strain abp1, stronger effect = lower value",1.05 (inactive)
same,normalized growth,"locus YDL005C, strain med2, stronger effect = lower value",1.03 (inactive)
same,normalized growth,"locus YDL035C, strain GPR1, stronger effect = lower value",0.697 (active)
same,normalized growth,"locus YDL040C, strain nat1, stronger effect = lower value",1.05 (inactive)
same,normalized growth,"locus YDL074C, strain BRE1, stronger effect = lower value",0.792 (inactive)
same,normalized growth,"locus YDL101C, strain DUN1, stronger effect = lower value",0.918 (inactive)
same,normalized growth,"locus YDL185W, strain tfp1, stronger effect = lower value",0.949 (inactive)
same,normalized growth,"locus YDL192W, strain arf1, stronger effect = lower value",0.838 (active)
same,normalized growth,"locus YDR001C, strain nth1, stronger effect = lower value",1.05 (inactive)
same,normalized growth,"locus YDR069C, strain doa4, stronger effect = lower value",0.979 (inactive)
same,normalized growth,"locus YDR101C, strain arx1, stronger effect = lower value",0.95 (inactive)
same,normalized growth,"locus YDR137W, strain rgp1, stronger effect = lower value",0.48 (active)
same,normalized growth,"locus YDR159W, strain sac3, stronger effect = lower value",0.938 (inactive)
same,normalized growth,"locus YDR162C, strain NBP2, stronger effect = lower value",0.585 (active)
same,normalized growth,"locus YDR195W, strain ref2",1.44 [resistant] (active)
same,normalized growth,"locus YDR297W, strain sur2, stronger effect = lower value",1.02 (inactive)
same,normalized growth,"locus YDR318W, strain mcm21, stronger effect = lower value",0.764 (active)
same,normalized growth,"locus YDR334W, strain swr1, stronger effect = lower value",1.08 (inactive)
same,normalized growth,"locus YDR335W, strain msn5, stronger effect = lower value",1.02 (inactive)
same,normalized growth,"locus YDR388W, stronger effect = lower value",0.935 (inactive)
same,normalized growth,"locus YDR392W, strain spt3, stronger effect = lower value",0.224 (active)
same,normalized growth,"locus YDR502C, strain sam2, stronger effect = lower value",0.749 (active)
same,normalized growth,"locus YEL003W, strain gim4, stronger effect = lower value",0.977 (inactive)
same,normalized growth,"locus YEL037C, strain rad23, stronger effect = lower value",1.03 (inactive)
same,normalized growth,"locus YEL061C, strain CIN8 (second series), stronger effect = lower value",1.04 (inactive)
same,normalized growth,"locus YEL061C, strain CIN8, stronger effect = lower value",0.908 (active)
same,normalized growth,"locus YER015W, strain faa2, stronger effect = lower value",1.04 (inactive)
same,normalized growth,"locus YER016W, strain bim1, stronger effect = lower value",1.03 (inactive)
same,normalized growth,"locus YER110C, stronger effect = lower value",1.03 (inactive)
same,normalized growth,"locus YER111C, strain swi4, stronger effect = lower value",1.03 (inactive)
same,normalized growth,"locus YER155C, strain BEM2 (second series), stronger effect = lower value",1 (inactive)
same,normalized growth,"locus YER155C, strain BEM2, stronger effect = lower value",0.856 (active)
same,normalized growth,"locus YER167W, strain BCK2, stronger effect = lower value",0.872 (active)
same,normalized growth,"locus YFR010W, strain ubp6, stronger effect = lower value",0.9 (active)
same,normalized growth,"locus YGL078C, strain dbp3, stronger effect = lower value",0.931 (inactive)
same,normalized growth,"locus YGL086W, strain mad1, stronger effect = lower value",0.9 (active)
same,normalized growth,"locus YGL167C, strain pmr1, stronger effect = lower value",1.03 (inactive)
same,normalized growth,"locus YGL173C, strain kem1, stronger effect = lower value",0.943 (inactive)
same,normalized growth,"locus YGL227W, strain vid30, stronger effect = lower value",1.06 (inactive)
same,normalized growth,"locus YGL240W, strain doc1, stronger effect = lower value",0.968 (inactive)
same,normalized growth,"locus YGL248W, strain PDE1, stronger effect = lower value",0.696 (active)
same,normalized growth,"locus YGL253W, strain hxk2, stronger effect = lower value",0.87 (active)
same,normalized growth,"locus YGR078C, strain PAC10, stronger effect = lower value",0.843 (active)
same,normalized growth,"locus YGR135W, strain pre9, stronger effect = lower value",0.711 (active)
same,normalized growth,"locus YHR013C, strain ard1, stronger effect = lower value",0.899 (inactive)
same,normalized growth,"locus YHR027C, strain rpn1, stronger effect = lower value",1.03 (inactive)
same,normalized growth,"locus YHR030C, strain SLT2, stronger effect = lower value",0.785 (active) and 0.897 (inactive)
same,normalized growth,"locus YHR079C, strain IRE1 (second series), stronger effect = lower value",0.94 (inactive)
same,normalized growth,"locus YHR079C, strain IRE1, stronger effect = lower value",0.893 (inactive)
same,normalized growth,"locus YHR094C, strain hxt1, stronger effect = lower value",1.03 (inactive)
same,normalized growth,"locus YHR129C, strain ARP1, stronger effect = lower value",0.766 (active)
same,normalized growth,"locus YHR142W, strain chs7, stronger effect = lower value",0.853 (active)
same,normalized growth,"locus YHR200W, strain rpn10, stronger effect = lower value",0.883 (active)
same,normalized growth,"locus YIL066C, strain RNR3, stronger effect = lower value",0.628 (active)
same,normalized growth,"locus YIL073C, strain SPO22, stronger effect = lower value",0.735 (inactive)
same,normalized growth,"locus YIL125W, strain kgd1, stronger effect = lower value",0.98 (inactive)
same,normalized growth,"locus YIR030C, strain dcg1, stronger effect = lower value",0.868 (active)
same,normalized growth,"locus YJL092W, strain hpr5, stronger effect = lower value",0.988 (inactive)
same,normalized growth,"locus YJL095W, strain BCK1 (second series), stronger effect = lower value",0.923 (inactive)
same,normalized growth,"locus YJL095W, strain BCK1, stronger effect = lower value",0.309 (active) and 0.911 (inactive)
same,normalized growth,"locus YJL115W, strain asf1, stronger effect = lower value",1.04 (inactive)
same,normalized growth,"locus YJL129C, strain trk1, stronger effect = lower value",0.948 (inactive)
same,normalized growth,"locus YJL134W, strain LCB3, stronger effect = lower value",1.02 (inactive)
same,normalized growth,"locus YJL154C, strain vps35, stronger effect = lower value",1.06 (inactive)
same,normalized growth,"locus YJL164C, strain tpk1, stronger effect = lower value",0.859 (active)
same,normalized growth,"locus YJL166W, strain qcr8, stronger effect = lower value",0.877 (active)
same,normalized growth,"locus YJL168C, strain set2, stronger effect = lower value",1.03 (inactive)
same,normalized growth,"locus YJL187C, strain SWE1 (second series), stronger effect = lower value",0.796 (active)
same,normalized growth,"locus YJL187C, strain SWE1, stronger effect = lower value",1.03 (inactive)
same,normalized growth,"locus YJR043C, strain POL32, stronger effect = lower value",0.895 (inactive)
same,normalized growth,"locus YJR066W, strain TOR1, stronger effect = lower value",0.875 (inactive)
same,normalized growth,"locus YJR075W, strain HOC1, stronger effect = lower value",0.857 (active)
same,normalized growth,"locus YKL009W, strain mrt4, stronger effect = lower value",0.832 (active)
